# High-throughput results from PubChem.
# NS1 function inh – blocks influenza NS1 protein function; Potency, µM (top dose mostly 46.1 µM), for inactives: top-dose activity, positive = more growth; 270,000 compounds, 0.4% hits; AID 2326; further: potency means the concentration at half of the fitted maximal effect; actives are rising curves; nearly all actives have a fitted effect of over 50% in size
#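 A cell-based growth assay was used: compounds that relieve NS1-induced slow growth of budding yeast raise OD600. Assay medium was yeast nitrogen base with ammonium sulphate and -URA supplement, pH 6.0, with 2% galactose.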
# CHX counter – affects cycloheximide protein synthesis inhibition readout, counter-screen; max response, %; 300,000 compounds, 12% hits; AID 2314; cell reporter, cycloheximide protein synthesis inhibition counterscreen; in the data active means max response mostly above about 13%, no sharp cut-off; inactive means mostly below about 14%; further: read at 38.3 µM for the half of the compounds with a filed dose; 0% is about no effect
# Pf growth 48h – inhibits P. falciparum growth in the first generation, 48 h. Potency, µM (highest dose often 28.7 µM), for inactives: at the highest dose activity change, negative = inhibition, hits mostly inhibitors. P. falciparum luciferase growth in erythrocytes, 48 h. 310,000 compounds, 5.9% hits; active means well fitted inhibition curve with a large enough effect; inconclusive means small, poorly fitted or top-dose-only effect, or another doubt; inactive means no such curve, though single readings can be large or run the other way; further: potency means the concentration at half of the fitted maximal effect; on the % scale 0 is the no-effect control and ±100 the full control effect
#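 Compounds are pin-transferred into medium, infected erythrocytes (2% hematocrit, 0.1% parasitemia final) are added, and plates sit one parasite generation at 37 C in 5% CO2. Detection reagent is then added and luminescence measured.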
# Pf growth 96h – inhibits malaria parasite growth, 96 h | P. falciparum luciferase reporter growth, 96 h | Potency, µM (highest dose often 28.7 µM), for inactives: at the top dose activity change, negative = inhibition, actives largely listed as inhibitors | 320,000 compounds, 6.9% hits; active means well fitted inhibition curve with a large enough effect; inconclusive means small, poorly fitted or top-dose-only effect, or another doubt; inactive means no such curve, though single readings can be large or run the other way; further: potency means the concentration at half of the fitted maximal effect; on the % scale 0 is the no-effect control and ±100 the full control effect
#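 Two parasite generations (96 h, 37 C, 5% CO2) of compound exposure in infected erythrocytes (0.05% parasitemia, 2% hematocrit). Luciferase-reporter P. falciparum; decreased luminescence indicates inhibited growth, aimed at apicoplast-acting delayed death.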
# Shiga inhibitor – inhibitors of Shiga toxin in Vero cells; Vero cells, Shiga toxin protein synthesis inhibition reporter; AID 2315; inhibition, % at 38.7 µM; 290,000 compounds, 9.2% hits; in the data active means inhibition mostly above about 28%, no sharp cut-off; inactive means mostly below about 43%; further: 0% is about no effect
# SARS PLP yeast – SARS-CoV PLP inhibition in yeast | S. cerevisiae expressing SARS-CoV PLpro, growth rescue | Potency, µM (top dose mostly 32.9 µM), inactives show top-dose activity, positive = growth rescue, usual class: activators | 330,000 compounds, 0.19% hits | AID 485353; further: potency means the concentration at half of the fitted maximal effect; 0% is about no effect; nearly all actives have a fitted effect of over 55% in size
# * marks the source's active call; other numbers are inactive results; ? = inconclusive; / = not tested or not shown. Rows were chosen to be rich in hits. Some 21% of all compounds tested hit in one or more screens of this group. Unless noted, the call rests on the fitted dose curve.
SMILES,NS1 function inh,CHX counter,Pf growth 48h,Pf growth 96h,Shiga inhibitor,SARS PLP yeast
CCN(CCn1cccn1)C(=O)CCc1nnc(CCCc2ccccc2)o1,-4%,36*,-5%,32%,99*,0%
CCC(C)NC(=O)c1ccc(NC(=O)C2CCCO2)cc1 (stereo not drawn),1%,-1,30%,2%,3,-2%
COc1ccc(OCCNC(=O)/C=C/c2ccccc2)cc1,/,28,-22%,?,-5,1%
O=C(C1COc2ccccc2O1)N1CCc2ccccc2C1 (stereo not drawn),-8%,29*,15%,?,60*,29%
Cc1ccccc1Nc1cc(C)c2c(O)cccc2n1,-33%,23*,?,14%,13,-12%
CCCCN1C(=S)NC[C@@H]1Cc1ccccc1,-3%,1,?,?,-18,8%
CC(=O)Nc1ccc(C2=NN(C)C(=NCc3ccccc3)SC2)cc1,/,17,?,12µM*,32,1%
Cc1ccc(NC(=O)COc2ccccc2C(=O)NCc2ccccc2)cc1,/,/,?,?,/,-3%
CCCSc1nc(N)nc(-c2cccs2)c1C#N,-143%,35*,54%,-5%,84*,-29%
COc1ccc(C2=NOC(CN3C(=O)c4ccccc4S3(=O)=O)C2)cc1 (stereo not drawn),?,64*,117%,-8%,125*,1%
COc1ccc(OCC(=O)Nc2nc3ccccc3[nH]2)cc1,-52%,22*,/,52%,38*,4%
COc1cc(NC(=S)NC(=O)c2c(OC)cccc2OC)ccc1NC(=O)c1cccs1,7%,-2,5.2µM*,9%,-24,6%
CC1CCc2c(C(=O)NCCCN3CCOCC3)csc2C1 (stereo not drawn),1%,12,5%,/,12,-13%
COc1ccc(N(CC(=O)N2CCCCCC2)S(C)(=O)=O)cc1Cl,25%,2,?,-29%,12,3%
COc1ccc(CC2(CO)CCN(S(=O)(=O)c3sccc3C)CC2)cc1,-8%,8,?,12µM*,-5,-3%
COc1ccc(CCn2c(C)nc3c(c(=O)c4ccccc4n3C)c2=O)cc1,-4%,0,?,4.7µM*,-7,2%
CC(C)CC(=O)NC(=S)Nc1ccc(CN2CCOCC2)cc1,4%,11,-2%,?,33*,1%
CSCC[C@H](NC(=O)[C@H](Cc1ccccc1)NC(=O)[C@H](Cc1cnc[nH]1)NC(=O)CNC(=O)[C@@H](NC(=O)[C@H](C)NC(=O)[C@H](Cc1c[nH]c2ccccc12)NC(=O)[C@H](CCC(N)=O)NC(=O)[C@@H]1CCCN1C(=O)[C@@H](NC(=O)[C@@H]1CCC(=O)N1)C(C)C)C(C)C)C(N)=O,/,-7,/,/,-5,/
Cc1cnc(C(=O)OCC(=O)N(Cc2ccccc2)C(C)(C)C)cn1,/,/,/,/,/,-1%
CCOC(=O)c1sc2nc(C3CC3)cc(-c3ccc(F)cc3)c2c1N,7%,-3,0%,4%,-18,-1%
O=c1c(Cc2ccc(Cl)cc2)c(O)ccn1Cc1cccc(Cl)c1,22%,-2,?,-22%,-41,1%
CO/N=C/C(NC(=O)c1ccc(C(F)(F)F)cc1)C(=O)OC (stereo not drawn),/,23*,401%,?,48,-5%
CC(=O)c1ccc(NC(=O)CSc2nnc(NC(=O)c3ccco3)s2)cc1,-5%,-3,-12%,-16%,-10,?
COC(=O)c1ccc2[nH]c3cccc(/C(=C/c4ccccc4)c4ccccc4)c3c2c1,8%,-3,?,3.7µM*,13,-4%
O=C(O)Cn1cnc2c(oc3ccccc32)c1=O,4%,4,24%,-1%,-5,1%
SMILES,NS1 function inh,CHX counter,Pf growth 48h,Pf growth 96h,Shiga inhibitor,SARS PLP yeast
CCSc1ncnc2c1oc1ccccc12,-35%,2,52%,42%,9,11%
Cc1ccc(NS(=O)(=O)c2cccc(C(=O)N3CCCCCC3)c2)cc1,/,/,0%,-5%,/,-2%
Oc1ccccc1N=Cc1ccc[nH]1,-176%,16,?,27%,2,-13%
Cc1ccc(NC(=O)CN(C)C(=O)c2cc(-c3cccs3)nn2-c2ccccc2)cc1,/,/,?,-14%,/,0%
CNCc1c(OCc2ccc(F)cc2)ccc2ccccc12,1%,4,15µM*,?,-10,-1%
Cc1ccc(/C=N/n2cc(-c3ccccc3)[nH]c2=S)s1,/,39*,?,?,108*,29%
O=C(NC1CCCCCCC1)c1ccco1,-37%,18*,0%,/,43*,-12%
COc1ccc(NC(=O)N(Cc2cc3cc(C)ccc3[nH]c2=O)CC2CCCO2)cc1 (stereo not drawn),?,-2,3.3µM*,-13%,-6,-2%
O=C(NCC1OCCc2ccccc21)c1cc(COc2ccc(F)cc2Cl)on1 (stereo not drawn),-2%,-1,2%,?,12,-2%
CCSc1nnc(NC(=O)c2nc(S(=O)(=O)Cc3ccc(F)cc3)ncc2Cl)s1,?,50*,18%,-25%,75*,1%
O=C(O)c1ccc(-c2nc3ccccc3[nH]2)cc1,4%,1,15%,-2%,-12,-4%
Cc1ccc(-c2cc(-c3ccccc3)cc(-c3ccccc3)[n+]2-c2ccccc2)cc1,/,/,0.37µM*,0.33µM*,/,-10%
CCc1ccccc1NC(=O)CNC(=O)CCNC(=O)Nc1ccccc1,/,/,?,?,/,2%
Cc1ccc2nc(NC(=O)c3cccc(-c4cc5ccccc5oc4=O)c3)sc2c1,8%,13,139%,219%,41,-3%
O=C(NNS(=O)(=O)c1ccc(Br)cc1)c1ccncc1,16%,-4,26%,3%,-9,1%
COc1ccc(NC(=O)Nc2cc(C)ccc2F)cc1,-55%,26*,/,127%,34,2%
CCCc1cnc(N2CCN(C(=O)c3ccc(OC)cc3)CC2)nc1,-7%,1,?,?,-8,-1%
